Bioassay records as filed in PubChem BioAssay.
Only some compounds are listed: those with a hit (about 2.5% of all), similar ones and a draw of the others.
Apoferritin bind – qHTS Assay for Identification of Novel General Anesthetics. Potency, µM (series often up to 77.5 µM), for inactives: at the highest dose activity change, negative = displacement, usual class: inhibitors. apoferritin/1-aminoanthracene competitive binding, fluorescence. hit rate 0.074% among 350,000. AID 485281, 2010; active = well fitted inhibition curve with a large enough effect; inconclusive = small, poorly fitted or top-dose-only effect; inactive = no such curve, though single readings can be large or run the other way; note: potency is the fitted concentration of half-maximal effect; % is set by controls: 0 for no effect and ±100 for the full control effect; nearly all actives have a fitted effect of over 20% in size
Target sequence (P02791 2-175 limits assumed): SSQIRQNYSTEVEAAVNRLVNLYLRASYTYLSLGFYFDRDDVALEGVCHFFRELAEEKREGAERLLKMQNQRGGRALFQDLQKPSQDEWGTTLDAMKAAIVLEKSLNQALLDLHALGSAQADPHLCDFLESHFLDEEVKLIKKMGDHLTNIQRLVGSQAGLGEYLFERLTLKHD
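In PBS, apoferritin at 10 uM is loaded with 1-AMA from a 50% saturated solution. After 10 min of compound exposure at ambient temperature, reduced 535 nm fluorescence indicates probe displacement.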
D2 antagonist – HTS Assay for Allosteric Antagonists of the Human D2 Dopamine Receptor: Primary Screen for Antagonists; D(2) dopamine receptor (Homo sapiens), P14416; HEK293 TREx D2 cells, calcium flux, dopamine EC80; inhibition, % at 10 µM; hit rate 2% among 340,000; AID 485344, 2010; in the data active = inhibition above about 30%; inactive = below that, where a call was filed; note: 0% is about no effect
Target sequence (P14416 whole entry, looked up): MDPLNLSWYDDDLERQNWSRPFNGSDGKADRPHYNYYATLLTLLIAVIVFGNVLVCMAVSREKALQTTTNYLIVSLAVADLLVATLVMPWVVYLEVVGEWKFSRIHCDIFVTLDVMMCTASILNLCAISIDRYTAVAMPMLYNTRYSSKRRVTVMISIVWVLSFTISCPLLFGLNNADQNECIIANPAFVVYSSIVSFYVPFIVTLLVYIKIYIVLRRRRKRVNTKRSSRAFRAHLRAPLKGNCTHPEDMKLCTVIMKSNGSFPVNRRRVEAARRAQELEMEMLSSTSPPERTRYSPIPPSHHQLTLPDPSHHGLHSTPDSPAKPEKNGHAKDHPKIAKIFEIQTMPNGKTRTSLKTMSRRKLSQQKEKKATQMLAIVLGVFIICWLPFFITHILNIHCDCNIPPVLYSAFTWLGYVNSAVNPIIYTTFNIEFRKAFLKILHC
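Dopamine at EC80 is the agonist stimulus; test compounds precede it by 180 s. Calcium flux read kinetically in a force-coupled, inducible HEK293 T-REx D2 cell line.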
D2 ag-1 – HTS Assay for Allosteric Agonists of the Human D2 Dopamine Receptor: Primary Screen for Agonists | HEK293 T-REx D2 cells, calcium flux agonist mode | D(2) dopamine receptor (Homo sapiens), P14416 | hit rate 0.53% among 340,000 | activation, % at 2 µM;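 active = activation over 3 SD above normal in the single-dose calcium agonist read, cut at about 30% in these data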; note: 0% is about no effect
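In this primary screen, compounds producing a positive calcium signal within 180 s of addition to tetracycline-induced, force-coupled HEK293 Trex D2 cells are flagged; cells are dye-loaded with a no-wash calcium kit beforehand.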
D2 PAM-1 – Beta-Arrestin HTS for Positive Allosteric Modulators of the Human D2 Dopamine Receptor: Potentiators; AID 624464, 2012; D(2) dopamine receptor (Homo sapiens), P14416; hit rate 0.23% among 360,000; potentiation, % (no concentration beside the values); DiscoveRx D2 beta-arrestin cells, luminescence, 90 min; 100% = 57 uM dopamine signal; in the data active = potentiation above about 50%; inconclusive = mostly about 30% to 49%
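PathHunter beta-arrestin assay in DiscoveRx D2 cells. Compounds were added with an EC20 of dopamine (50 nM final) for 90 min at 37 deg C. Luminescence was read 1 h after detection reagent, with 57 uM dopamine as the EC100 control.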
D2 ag-2 – Beta-Arrestin HTS for Positive Allosteric Modulators of the Human D2 Dopamine Receptor: Agonists; DiscoveRx PathHunter D2 beta-arrestin, luminescence, 90 min; 100% = 57 uM dopamine signal; activation, % (test concentration not listed); hit rate 0.084% among 360,000; in the data active = activation above about 40%; inconclusive = between about 15% and that limit
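DiscoveRx PathHunter D2 beta-arrestin cells (2,100/well) attached overnight, then compound-stimulated 90 min at 37 C in HBSS/10 mM HEPES/0.1% Tween-20 buffer; beta-galactosidase complementation read by luminescence after 1 h at ambient temperature. Dopamine 57 uM final (EC100) as control.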
D2 PAM-2 – HTS Assay for Positive Allosteric Modulators of the Human D2 Dopamine Receptor: Primary Screen for Potentiators. D(2) dopamine receptor (Homo sapiens), P14416. AID 485347, 2010. HEK293 T-REx D2, calcium flux, EC20 dopamine potentiation. potentiation, % at 10 µM. hit rate 0.34% among 340,000;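 active = potentiation over 3 SD above the plate norm, cut at about 30% in these data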; note: 0% is about no effect
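Using a no-wash calcium dye in inducible, force-coupled HEK293 Trex cells expressing D2, we tracked fluorescence each second for 180 s after compound, then for 180 s after EC20 dopamine to detect augmented signalling.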
An asterisk follows results filed as active; ? = inconclusive; . = not tested or not shown.

SMILES	Apoferritin bind	D2 antagonist	D2 ag-1	D2 PAM-1	D2 ag-2	D2 PAM-2
S=C(Nc1ccc(CN2CCCCC2)cc1)Nc1cccc(Cl)c1Cl	?	26	2	-41	-7	-25
CCCN1CCC(N(CCc2ccccc2)Cc2ccccc2)CC1	-7%	39*	-1	-4	5	-16
COC(=O)C1C(O)=C(C(C)=N)C(=O)CC1(C)C (configuration not stated)	-7%	8	1	0	-2	-2
CC1(c2ccc(OC(F)F)cc2)NC(=O)N(CC(=O)Nc2cccc(F)c2)C1=O (configuration not stated)	3%	-14	33*	-4	1	2
Cn1c(N2CCOCC2)nc2c1c(=O)n(Cc1ccc(Cl)cc1)c(=O)n2C	.	.	.	-8	-2	.
Cc1ccc(NC(=O)CCS(=O)(=O)c2ccc3c(c2)NC(=O)C(C)S3)cc1Cl (configuration not stated)	-3%	21	0	-5	-1	6
COc1ccc(C(CCN2CCN(c3ccccc3)CC2)c2c(O)cc(OC)cc2OC)cc1 (configuration not stated)	-13%	80*	1	-26	0	-29
O=C(NNC1=Nc2ccccc2SC1)c1ccccc1F	-14%	-11	0	-16	1	-19
COc1ccc(Nc2ncc3c(n2)CC(c2ccc(C)cc2)CC3=O)cc1 (configuration not stated)	-6%	36*	0	1	1	21
O=C(CCC(=O)Nc1ccc(Br)cc1)N/N=C/c1ccc(O)cc1	?	33*	-1	-23	-4	-23
COc1ccc(-c2sc3ccc(OC)cc3c2-c2ccc(OC)c(F)c2)cc1	.	1	0	-3	-5	2
CC(C)(C)c1ccc(S(=O)(=O)C(C)(C)C)cc1	-16%	.	.	1	6	.
O=C(Nc1ccc(Nc2ccccc2)cc1)c1cccc(F)c1	-14%	-18	0	-6	-3	32*
O=C(CNS(=O)(=O)c1ccccc1)OCC(=O)c1ccccc1Cl	-23%	-10	1	2	-4	-4
CC(=O)c1ccc(NC(=O)[C@@H]2CCCN2C2=NS(=O)(=O)c3ccccc32)cc1	.	37*	0	-3	1	14
O=C(/C=C/c1ccc2c(c1)OCO2)Nc1nncs1	-10%	-30	0	-3	-5	-5
Cc1ccc(S(=O)(=O)CCC(=O)OCC(=O)NNC(=O)c2ccc([N+](=O)[O-])cc2)cc1	.	12	1	-6	-3	2
COc1ccc(Nc2oc(-c3ccc(COc4ccccc4)o3)nc2C#N)cc1	136%	.	-2	.	.	7
Cc1nn(CC(C)C)c(=S)[nH]c1=O	6%	32*	0	-15	-4	14
Cc1ccc2nc(SCC(=O)NCC3CCCO3)c(C#N)cc2c1 (configuration not stated)	-9%	41*	-1	4	0	-12
C/C(CCc1ccc2c(c1)OCO2)=N\N=C1\NC(=O)CC(C(=O)Nc2ccccc2F)S1 (configuration not stated)	-17%	40*	0	-5	-1	15
Cc1cc(C(=O)N2CCN(S(=O)(=O)c3ccccc3F)CC2)c(C)o1	-9%	-2	0	-2	2	47*
CC1Sc2ccc(S(=O)(=O)CCC(=O)N3CCN(c4ccccc4)CC3)cc2NC1=O (configuration not stated)	-2%	0	4	-7	3	2
CCOc1cc(CNc2ccc(O)cc2)ccc1OCc1ccc(Cl)cc1Cl	-15%	-14	-1	96*	44*	8
C/C(=N\Nc1cccc([N+](=O)[O-])c1)c1cc(F)ccc1O	-21%	35*	-1	-16	-12	18
SMILES	Apoferritin bind	D2 antagonist	D2 ag-1	D2 PAM-1	D2 ag-2	D2 PAM-2
O=C(Nc1cccc(/C=C/c2ccccn2)c1)c1ccc(-n2cncn2)c([N+](=O)[O-])c1	.	21	0	63*	7	-14
O=C(O)Cc1ccc(-n2cccc2)cc1	4%	37*	0	-6	0	0
Cc1cc(=O)oc2cc(OC(=O)c3cncc(Br)c3)ccc12	54%	31*	0	-4	-6	-8
CCCCNC(=O)c1cnc2sc(N3CCCCC3)nn2c1=O	-6%	.	0	.	.	1
COc1ccc(C(=O)NNC(=O)C(=O)Nc2ccc(C)cc2)cc1	2%	9	-3	-8	-8	.
Clc1ccccc1OCc1nnc(-c2ccccc2Br)o1	?	36*	-1	-17	-2	-2
CC(C1CC1)N(C(=O)NC1CCS(=O)(=O)C1)c1ccccc1 (configuration not stated)	-11%	-26	-2	-3	0	10
COC(=O)CCC(=O)OC1(C)C(=O)C=C2C=C(C3CC3)N(CC(C)C)C=C2C1=O (configuration not stated)	-1%	32*	0	.	.	-2
CCOc1ccc(CCNC(=O)c2ccc(C)c(-n3cnc4cccnc43)c2)cc1	3%	.	0	.	.	5
CCC(=O)c1ccccc1OCCCN1C(=O)NC(C)(C)C1=O	-11%	17	1	-2	-1	-8
Cc1cc(C)cc(NC(=O)C/C(N)=N/O)c1	-10%	71*	0	9	3	-10
O=C(Nc1cc(S(=O)(=O)N2CCOCC2)ccc1N1CCCC1)C1CC1	3%	54*	2	-2	-4	5
CCOC(=O)c1c(C)n(-c2ccc(C)cc2)c2c(C(C(C)=O)C(=O)O)c(Br)c(O)c(O)c12 (configuration not stated)	?	13	1	70*	?	2
CC1(C)CC(=O)c2sc(NS(=O)(=O)Cc3ccccc3)nc2C1	0%	6	0	2	-1	34*
CCC(=O)Nc1ccccc1Nc1cc(C#N)c(C#N)cc1[N+](=O)[O-]	-10%	8	-1	74*	10	-3
Cc1ccc(-c2ccc(=O)n(CC(=O)NCc3ccc(F)cc3)n2)cc1	8.9µM*	-6	1	-2	-5	-18
